In the library only some 2.7% were active in any assay of this set; here they are far more common.
GLP-1R agonist: activates the human GLP-1 receptor; HEK293 GLP-1R CRE-luciferase, luminescence, 4-6 h; cells express a hypersensitive GLP-1R form; Potency, µM (highest dose often 45.6 µM), hits mostly activators; 0.007% of 380,000 active; P43220
GLP-1R inv ag: inverse agonists of human GLP-1 receptor. P43220. HEK293 GLP-1R CRE-luciferase, luminescence, 24 h; GLP-1R form is constitutively active. Potency, µM (titrated, usually from 38.3 µM), actives largely listed as inhibitors. 1.6% of 410,000 active. AID 624417; further: nearly all actives have a fitted effect of over 55% in size
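Readout was luciferase luminescence, measured 12 min after detection reagent at room temperature. Beforehand, GLP-1R reporter HEK293 cells had sat 12 h, then received compounds for 24 hr at 37 deg C.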
IDH1 R132H inh: human IDH1 R132H inhibition; IDH1-R132H enzyme, NADPH consumption, diaphorase/resazurin fluorescence; 0.093% of 390,000 active; Potency, µM (highest dose often 76.6 µM), actives largely listed as inhibitors; O75874; AID 602179; further: nearly all actives have a fitted effect of over 65% in size
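IDH1-R132H (0.5 ug/mL) preincubated 30 min with compound, then NADPH (0.016 mM) and alpha-KG (2 mM) added; 80 min at RT, pH 7.5. Remaining NADPH coupled via diaphorase/resazurin to fluorescence (540/590 nm); concentration-response curves normalized to no-enzyme control.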
TrxR1 inh-1: rat TrxR1 inhibition | O89049 | recombinant rTrxR1, NADPH fluorescence consumption, selenite substrate | Potency, µM (titrated, usually from 114 µM), most hits filed as inhibitors | 1% of 390,000 active; further: nearly all actives have a fitted effect of over 65% in size
Target sequence (O89049 whole entry, looked up): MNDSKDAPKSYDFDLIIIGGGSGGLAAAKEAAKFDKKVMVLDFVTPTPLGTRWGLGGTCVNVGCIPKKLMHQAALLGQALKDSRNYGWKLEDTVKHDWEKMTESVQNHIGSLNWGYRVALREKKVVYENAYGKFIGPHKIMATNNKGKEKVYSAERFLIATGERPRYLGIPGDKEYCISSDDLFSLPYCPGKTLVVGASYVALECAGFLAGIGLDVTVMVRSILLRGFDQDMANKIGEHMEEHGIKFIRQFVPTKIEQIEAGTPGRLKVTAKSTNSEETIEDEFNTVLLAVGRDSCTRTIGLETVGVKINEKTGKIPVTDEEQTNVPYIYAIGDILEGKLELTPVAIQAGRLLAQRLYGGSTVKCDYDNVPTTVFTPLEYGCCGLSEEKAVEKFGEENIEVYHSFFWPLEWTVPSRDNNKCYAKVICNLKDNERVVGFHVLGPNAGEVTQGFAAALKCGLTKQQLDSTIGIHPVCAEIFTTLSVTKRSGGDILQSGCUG
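Rat TrxR1 (90 nM in the dispensed reagent) was pre-reduced with 400 uM NADPH for 5 min at room temperature, then incubated with compound for 15 min. After 400 uM selenite was added, NADPH fluorescence (Ex 340/Em 450 nm) was followed for 8 min.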
GLP1R cytotox: cytotoxicity in counter-screen for GLP-1R inverse agonists; HEK293 cAMP-luciferase reporter cells, luminescence, 24 h; Potency, µM (top dose mostly 38.3 µM), most hits filed as inhibitors; 0.13% of 410,000 active; AID 624418;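 further: loss of luciferase light is scored as toxicity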
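To flag toxic compounds, the library was rerun on cells for 24 hr at 37 deg C and 5% CO2. Viability-linked luminescence was captured 12 min after adding luciferase detection reagent.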
TrxR1 substrate: rat thioredoxin reductase 1 substrate activity. O89049. purified TrxR1 substrate turnover, NADPH consumption readout. Potency, µM (titrated, usually from 114 µM). 0.01% of 390,000 active. AID 588456; further: nearly all actives have a fitted effect of over 50% in size
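Rat TrxR1, dispensed at 90 nM, was prereduced with 400 uM NADPH (final) for 5 min at ~22 deg C, then incubated with compound 15 min before 400 uM selenite. A first-read NADPH fluorescence drop versus no-compound background flagged substrates.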
HepG2 tox: counter-screen for TRb-SRC2 inhibitors: HepG2 cytotoxicity; shares compounds with TrxR1 inh-1; HepG2 viability, ATP luminescence (CellTiter-Glo), 72 h; Potency, µM; 50% of 40 active; AID 2447; calls by dose curve
GR inh: inhibits human glutathione reductase in TrxR1 counterassay | shares compounds with TrxR1 inh-1 | purified GR, DTNB reduction absorbance 405 nm kinetic | activity change, negative = inhibition, % at 57.1 µM | 55 tested, under 10 active
TrxR1 inh-2: rat TrxR1 inhibition, primary screen retest. shares compounds with TrxR1 inh-1. recombinant TrxR1, NADPH fluorescence consumption, selenite substrate. Potency, µM, most hits filed as inhibitors. 50% of 55 active
TrxR1 insulin: inhibits TrxR1-driven insulin reduction; shares compounds with TrxR1 inh-1; TrxR1 Trx-coupled insulin reduction, NADPH absorbance 340 nm; Potency, µM; 20% of 55 active; AID 652037;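 active means compounds with a measured potency under 100 micromolar; inconclusive means filed, but no rule given; inactive means potency at or above that, or unmeasurable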
TrxR1 inh-3: blocks rat TrxR1 reduction of DTNB; shares compounds with TrxR1 inh-1; purified TrxR1, DTNB reduction, A412; Potency, µM; 90% of 55 active;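 active means a half-inhibiting concentration could be measured and was below 100 µM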
IDH1 autofl: autofluorescence interference, mutant IDH1 hit counter-screen | shares compounds with IDH1 R132H inh | Resorufin detection reagent fluorescence interference, cell-free | AID 623980 | 750 tested, under 10 active | inhibition of signal, % at 51.2 µM
IDH1 WT: wild-type IDH1 (human) inhibition counterscreen. shares compounds with IDH1 R132H inh. WT IDH1 enzyme, NADPH diaphorase/resazurin fluorescence. Potency, µM (top dose mostly 115 µM), hits mostly inhibitors. 9% of 750 active. AID 623995; further: nearly all actives have a fitted effect of over 55% in size
mIDH1 confirm: mutant IDH1 (human) inhibition, confirmed | shares compounds with IDH1 R132H inh | IDH1 R132H enzyme, NADPH diaphorase/resazurin fluorescence | Potency, µM (series often up to 76.6 µM), usual class: inhibitors | 83% of 750 active | AID 624002; further: nearly all actives have a fitted effect of over 50% in size
Large screens that a line does not name were inactive (follow-up assays come after a bar, where shown). Unless noted, the call rests on the fitted dose curve; in most records, active means well fitted curve in the direction sought with a large enough effect; inconclusive means small, poorly fitted or top-dose-only effect, or another doubt; inactive means no such curve, though single readings can be large; an effect the other way counts as inactive or inconclusive.

COc1ccc2[nH]c3c(c2c1)CNCC3	none (no result: TrxR1 inh-1, TrxR1 substrate)
O=C(Cc1ccc(F)cc1)Nc1nnc2n1CCS2	none
Cc1ccc(-c2c(C#N)c(N)nc3c2CCCC3)o1	TrxR1 inh-1 32µM
COc1cc(OC)c(/C=C/c2ccc3ccccc3[n+]2C)c(OC)c1	none (no result: GLP-1R agonist, GLP-1R inv ag, IDH1 R132H inh, GLP1R cytotox)
Cn1c(C(c2cc3ccccc3n2C)c2cc3ccccc3n2C)cc2ccccc21	none (no result: GLP-1R agonist, GLP-1R inv ag, IDH1 R132H inh, GLP1R cytotox)
O=C(NC(Nc1nc2ccc([N+](=O)[O-])cc2s1)(C(F)(F)F)C(F)(F)F)c1cccnc1	GLP-1R inv ag inconclusive, IDH1 R132H inh inconclusive, GLP1R cytotox inconclusive | IDH1 autofl inactive | IDH1 WT inactive | mIDH1 confirm 13µM
CN(C)c1ccc(/C=C/c2ccc3cc(N)ccc3n2)cc1	none (no result: GLP-1R agonist, GLP-1R inv ag, IDH1 R132H inh, GLP1R cytotox)
CC(=O)OCC(=O)[C@@]12OC3(CCCC3)O[C@@H]1C[C@H]1[C@@H]3CCC4=CC(=O)C=C[C@]4(C)[C@@]3(F)[C@@H](O)C[C@@]12C	GLP-1R inv ag inconclusive, IDH1 R132H inh 14µM | IDH1 autofl inactive | IDH1 WT inactive | mIDH1 confirm 7.1µM
O=C(NC(Nc1nc2ccc([N+](=O)[O-])cc2s1)(C(F)(F)F)C(F)(F)F)c1ccccc1Cl	IDH1 R132H inh inconclusive, GLP1R cytotox inconclusive | IDH1 autofl inactive | IDH1 WT inactive | mIDH1 confirm 22µM
COc1ccc(C(=O)c2coc(-c3ccccc3C(=O)O)c2C(=O)O)cc1	none
CCN(CC)c1nc(OCCNC(=O)Nc2ccccc2)nc(N(CC)CC)n1	GLP-1R inv ag 5µM, GLP1R cytotox inconclusive
CCC(OC(=O)c1ccc(S(C)(=O)=O)c([N+](=O)[O-])c1)C(=O)NC1C2CC3CC(C2)CC1C3 (stereo unspecified)	none (no result: GLP-1R inv ag, IDH1 R132H inh, TrxR1 inh-1, GLP1R cytotox, TrxR1 substrate) | HepG2 tox 7.6µM
NC(=O)c1ccc(-c2ncc(-c3ccccc3)o2)cc1	GLP-1R inv ag 5.6µM
O=C(COC(=O)c1ccccc1OCCOc1ccccc1)Nc1ccc(Br)cc1	none (no result: GLP-1R agonist, GLP-1R inv ag, IDH1 R132H inh, GLP1R cytotox)
Nc1nc(Sc2ccc(C(F)(F)F)cc2[N+](=O)[O-])n[nH]1	none
NNC(=O)c1cccc(COc2ccccc2Br)c1	GLP-1R inv ag inconclusive

Bioassay records deposited in PubChem BioAssay by National Center for Advancing Translational Sciences (NCATS).
